Measured values reported in PubChem BioAssay (NCATS).
Results filed as inconclusive are left out. A number with no mark means an inactive call. Calls of active or inactive are those of the source. Calls come from the whole dose curve; as a rule, active = well fitted cell-killing curve with a large enough effect; inconclusive = small, poorly fitted or top-dose-only effect, or effect the other way; inactive = no such curve, though single readings can be large or run the other way.
Potency is the fitted concentration of half-maximal effect.

Assay: Quantitative High-Throughput drug screen in 47 multiple myeloma cell lines against the NCATS MIPE library collection: OCIMY1_PLB cell viability assay (AID 1918979); note: nearly all actives have a fitted effect of over 35% in size
Details: OCI-MY1 myeloma viability, CellTiter-Glo ATP, 48 h; series mostly up to 45.8 µM; viability: at the top concentration
From the text: PI: Beverly A. Mock Ph.D.
Laboratory of Cancer Biology and Genetics,
Center for Cancer Research, National Cancer Institute,
National Institute of Health, Bethesda, Maryland
Drug resistance and disease progression are common in multiple myeloma (MM) patients, underscoring the need for new therapeutic combinations. […] We hypothesized that effective combinations would reduce MYC expression and enhance p16 activity. […] These preclinical data identify potentially useful drug combinations for evaluation in drug-resistant MM and reveal potential mechanisms of combined drug sensitivity.
Described herein is the primary MIPE qHTS used to cherrypick compounds. Validated compounds were then further tested for potential synergistic activiy.
[1] Peat TJ, Gaikwad SM, Dubois W, Gyabaah-Kessie N, Zhang S, Gorjifard S, Phyo Z, Andres M, Hughitt VK, Simpson RM, Miller MA, Girvin AT, Taylor A, Williams D, D'Antonio N, Zhang Y, Rajagopalan A, Flietner E, Wilson K, Zhang X, Shinn P, Klumpp-Thomas C, McKnight C, Itkin Z, Chen L, Kazandijian D, Zhang J, Michalowski AM, Simmons JK, Keats J, Thomas CJ, Mock BA. Drug combinations identified by high-throughput screening promote cell cycle transition and upregulate Smad pathways in myeloma. Cancer Lett. 2023 Aug 1;568:216284. doi: 10.1016/j.canlet.2023.216284. Epub 2023 Jun 24. PMID: 37356470; PMCID: PMC10408729.
SEQUENCE No. (e.g., 1, 2, 3, etc.); […] (e.g., Cells, Incubation, Reagent, etc.); VALUE and DESCRIPTION.
1; Cells; 5 uL; white, solid bottom 1536-well Greiner assay plate.
2; Compounds; 23 nL; Kalypsis pin tool (Wako USA) equipped with a 1536-well pin head to transfer to the assay plates.
3; Incubation; 48 hours; 37C incubation.
4; Reagent;5uL; CellTiter Glo (Promega).
5; Detector; 425V; Luminescence; Viewlux PerkinElmer.
NOTES (numbers refer to Sequence numbers above)
1. The cell-based screening methods employed in this study were like those previously published. Briefly, the corresponding myeloma cell lines were screened in 1,536-well plates with 500 cells, 5-uL per well for inhibition of cell viability (assessed by measuring ATP levels with CellTiterGlo).
2. NCATS MIPE 4.0 library of approved and investigational drugs were added using the Kalypsis pin tool. Wells treated with DMSO only for 100% viability and media only for 0% viability were used as controls.
3. The assay plates were covered and incubated for 48 hours in a 37C, 5% CO2 incubator with controlled humidity.
4. After 48 hours, CellTilter-GloTM luminescent substrate mix (Promega) reagent was added to the assay plate and plates we incubated for 5 min at room temperature.
5. Signal was measured as median relative luminescence units on a ViewLux (PerkinElmer) multiplate reader.
[1] Heske CM, Davis MI, Baumgart JT, Wilson K, Gormally MV, Chen L, Zhang X, Ceribelli M, Duveau DY, Guha R, Ferrer M, Arnaldez FI, Ji J, Tran HL, Zhang Y, Mendoza A, Helman LJ, Thomas CJ. Matrix Screen Identifies Synergistic Combination of PARP Inhibitors and Nicotinamide Phosphoribosyltransferase (NAMPT) Inhibitors in Ewing Sarcoma. Clin Cancer Res. 2017 Dec 1;23(23):7301-7311. doi: 10.1158/1078-0432.CCR-17-1121. Epub 2017 Sep 12. PMID: 28899971; PMCID: PMC6636827.
With `CCOC(=O)c1c(CSc2ccccc2)n(C)c2cc(Br)c(O)c(CN(C)C)c12` the Potency was 16.6 µM (active). For `CC1(C)CC(=O)c2c(C(F)(F)F)nn(-c3ccc(C(N)=O)c(NC4CCC(O)CC4)c3)c2C1` (stereo not given), the Potency was 0.235 µM (active). For `CC1(COc2ccc3c(c2)ncn3-c2ccc3cccc(N4CCC(N)CC4)c3n2)COC1`, the Potency was 1.48 µM (active). For `CCN1C[C@H](C)n2c(c(O)c3c(=O)n(Cc4ccc(F)c(Cl)c4)nc(C(=O)NC)c32)C1=O`, the “viability” value was 106%. For `COc1cc(F)c(C(C)C)cc1-c1ccc(C(F)(F)F)cc1CN1C(=O)O[C@H](c2cc(C(F)(F)F)cc(C(F)(F)F)c2)[C@@H]1C`, the “viability” value was 115%. For `CN1CCC(COc2cnc(-c3cccc(Cn4nc(-c5cccc(C#N)c5)ccc4=O)c3)nc2)CC1`, the “viability” value was 80.4%. With `CN(C)CCN(Cc1ccc(Cl)cc1)c1ccccn1` the “viability” value was 95.5%. For `C#C[C@]1(O)CC[C@H]2[C@H]3CCc4cc(OC)ccc4[C@H]3CC[C@@]21C`, the “viability” value was 113%. In the case of `COc1ccc2cc1Oc1ccc(cc1)C[C@H]1c3cc(c(OC)cc3CCN1C)Oc1c(OC)c(OC)cc3c1[C@H](C2)N(C)CC3`, the Potency is reported as 18.7 µM (active). For `CCC(=O)OCC(=O)[C@@]1(OC(=O)CC)[C@@H](C)C[C@@H]2[C@H]3CCC4=CC(=O)C=C[C@]4(C)[C@@]3(F)[C@@H](O)C[C@@]21C`, the “viability” value was 100%. With `CCCCC[C@H](O)C=C[C@H]1[C@H](O)CC(=O)[C@H]1CC=CCCCC(=O)O` the “viability” value was 90.1%. For `Fc1ccc(CNc2ncnc3ccc(F)cc23)cc1`, the Potency was 14.8 µM (active). In the case of `CCOC(=O)N1c2ccc(C(F)(F)F)cc2[C@@H](N(Cc2cc(C(F)(F)F)cc(C(F)(F)F)c2)C(=O)OC)C[C@H]1CC`, the Potency is reported as 16.6 µM (active). For `CC(=O)N1CCN(c2ccc(OCc3nn(C)c(C)c3-c3cccc4c(CCCOc5cc(C)c(Cl)c(C)c5)c(C(=O)O)n(Cc5cccnc5)c34)cc2)CC1`, the “viability” value was 94.2%. With `COc1nc(C)cnc1NS(=O)(=O)c1cccnc1-c1ccc(-c2nnco2)cc1` the “viability” value was 121%. With `CN(C)CCN(C)C(=O)c1ccc(NC(=O)Nc2ccc(-c3nc(N4CCOCC4)c4ccn(CC(F)(F)F)c4n3)cc2)cc1` the Potency was 7.43 µM (active). For `NC(=O)c1nnn(Cc2cc(Cl)c(C(=O)c3ccc(Cl)cc3)c(Cl)c2)c1N`, the “viability” value was 94.1%. With `C[C@@H](NC(=O)c1ncnc(N)c1Cl)c1ncc(C(=O)Nc2cc(C(F)(F)F)c(Cl)cn2)s1` the Potency was 2.96 µM (active). With `O=C1CCCC(=O)C1C(=O)c1ccc(C(F)(F)F)cc1[N+](=O)[O-]` the “viability” value was 97.9%. With `NCc1c[nH]c(=S)n1[C@H]1CCc2c(F)cc(F)cc2C1` the “viability” value was 114%. For `CCN1CCN(c2ccc(Nc3cc(N(C)C(=O)Nc4c(Cl)c(OC)cc(OC)c4Cl)ncn3)cc2)CC1`, the “viability” value was 101%. With `NS(=O)(=O)c1ccc(Nc2nc(OCC3CCCCC3)c3[nH]cnc3n2)cc1` the “viability” value was 93.1%. For `O=C(O)C1=NC(C(=O)O)CC(C=CN2c3cc(O)c(OC4OC(CO)C(O)C(O)C4O)cc3CC2C(=O)O)=C1` (stereo not given), the “viability” value was 104%. In the case of `CCOc1ccccc1N=Nc1c(C)[nH]n(-c2nc(-c3ccccc3)cs2)c1=O`, the Potency is reported as 7.43 µM (active). For `CN1CC(=O)N2C(Cc3c([nH]c4ccccc34)[C@H]2c2ccc3c(c2)OCO3)C1=O` (stereo not given in full), the “viability” value was 112%. With `CC1CNc2c(cccc2S(=O)(=O)N[C@@H](CCCN=C(N)N)C(=O)N2CC[C@@H](C)C[C@@H]2C(=O)O)C1` (stereo not given in full) the “viability” value was 109%. With `CON(C)C(=O)N1N=C(c2cc(F)ccc2F)S[C@]1(CCCN)c1ccccc1` the “viability” value was 56.2%. In the case of `N#CC1(c2cccc(C(=O)Nc3cc(Oc4ccc5nc(NC(=O)C6CC6)sc5n4)ccc3F)c2Cl)CC1`, the Potency is reported as 0.332 µM (active). For `CO[C@H]1C=CO[C@@]2(C)Oc3c(C)c(O)c4c(O)c(c(C=NN5CCN(C)CC5)c(O)c4c3C2=O)NC(=O)C(C)=CC=C[C@H](C)[C@H](O)[C@@H](C)[C@@H](O)[C@@H](C)[C@H](OC(C)=O)[C@H]1C`, the “viability” value was 111% [at 15.3 µM]. For `O=C1NC(=O)C(=Cc2ccc(-c3ccc(F)cc3O)o2)S1`, the “viability” value was 98.3%. In the case of `CC(=O)OCC(=O)[C@@]1(O)CC[C@H]2[C@@H]3CCC4=CC(=O)C=C[C@]4(C)[C@@H]3[C@@H](O)C[C@@]21C`, the “viability” value is reported as 91.4%. With `Cc1cc(CS(=O)(=O)c2ccccc2)cc(OCc2ccc(CN3CCC[C@H]3CO)cc2)c1` the “viability” value was 79.4%. In the case of `CN(C(Cc1ccc(OS(=O)(=O)c2cccc3cnccc23)cc1)C(=O)N1CCN(c2ccccc2)CC1)S(=O)(=O)c1cccc2cnccc12` (stereo not given), the Potency is reported as 7.43 µM (active). With `CC=C1C2C=C(C)CC1(N)c1ccc(=O)[nH]c1C2` (stereo not given) the “viability” value was 102%. For `CC(C)c1c(C(=O)Nc2ccccc2)c(-c2ccccc2)c(-c2ccc(F)cc2)n1CC[C@H](O)C[C@@H](O)CC(=O)O`, the “viability” value was 126%. With `C[C@]12CCC3=C4CCC(=O)C=C4CC[C@@H]3[C@H]1CC[C@@]2(O)CC#N` the “viability” value was 118%. For `O=C(O)CCNc1cc(N2CCc3ccccc3CC2)nc(-c2ccccn2)n1`, the “viability” value was 107%. In the case of `CCOC(=O)N1CCN([N+]([O-])=NOc2cc(ON=[N+]([O-])N3CCN(C(=O)OCC)CC3)c([N+](=O)[O-])cc2[N+](=O)[O-])CC1`, the Potency is reported as 7.43 µM (active). With `Cc1nn(Cc2ccccc2Cl)c(C)c1CN(C)CC(O)COc1ccc(Cl)cc1` (stereo not given) the Potency was 18.7 µM (active). With `Cc1cc(OCCCS(C)(=O)=O)cc(C)c1-c1cccc(COc2ccc3c(c2)OC[C@H]3CC(=O)O)c1` the “viability” value was 106%.
